This is an account of results in PubChem BioAssay AID743171 (National Center for Advancing Translational Sciences (NCATS), 2013).

Each structure is given as a SMILES string. Values joined by “and” are separate entries in the source; they are usually repeats but may differ in a detail not shown here. Identical values can stand only once. Inconclusive results are not listed. Active and inactive are the calls of the source. Calls come from the whole dose curve; as a rule, active = well fitted inhibition curve with a large enough effect; inconclusive = small, poorly fitted or top-dose-only effect; inactive = flat fitted curve, though single readings scatter.

15-hydroxyprostaglandin dehydrogenase [NAD(+)] (Homo sapiens), sequence (P15428 whole entry, looked up): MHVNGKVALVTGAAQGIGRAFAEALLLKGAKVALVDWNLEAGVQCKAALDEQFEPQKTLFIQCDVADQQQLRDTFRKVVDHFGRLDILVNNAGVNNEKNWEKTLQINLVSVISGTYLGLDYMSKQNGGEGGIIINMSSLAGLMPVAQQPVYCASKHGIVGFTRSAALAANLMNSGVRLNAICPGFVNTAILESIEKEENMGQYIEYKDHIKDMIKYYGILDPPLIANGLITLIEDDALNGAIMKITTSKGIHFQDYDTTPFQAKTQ

This test has as its target 15-hydroxyprostaglandin dehydrogenase [NAD(+)] (Homo sapiens) (UniProt P15428). Put plainly: Extended Characterization of HPGD Inhibitors: Activity in Primary Assay (HPGD). The note with it: recombinant HPGD, NADH fluorescence, PGE2 substrate. An excerpt:
The central role of HPGD is to inactivate prostaglandins such as prostaglandin E2 (PGE2) or prostaglandin D2 (PGD2). These prostaglandins are involved in a number of processes, including inflammation, differentiation, and cellular signaling, which makes HPGD an important target for pharmacological intervention. Inhibition of 15-PGDH (HPGD) activity was screened by utilizing prostaglandin as an electron donor and NAD+ as an electron acceptor/cofactor. An increase in the fluorescence intensity due to conversion of NAD+ to NADH was used to measure the enzyme activity. All compounds were screened using a qHTS approach, where compounds are assayed using at least seven concentrations to generate concentration-response curves for every compound. Briefly, qHTS uses an inter-plate dilution method where the first plate contains the highest concentration of a set of compounds in DMSO, while subsequent plates contain the same compounds in the same well locations, but at successive lower concentrations. NIH Chemical Genomics Center [NCGC] NIH Molecular Libraries Probe Centers Network [MLPCN] MLPCN Grant: MH084681 Assay Submitter (PI): Structural Genomics Consortium
Three uL of enzyme (20 nM final concentration) were dispensed to 1536-well Greiner black solid bottom plates. Compounds (23 nL) were transferred via Kalypsys PinTool. The plates were incubated for 15 min at room temperature, and then 1 uL of substrate/cofactor solution (Substrate/cofactor solution: 1 mM NAD+ and 30 uM prostaglandin (Sigma, prostaglandin E2, #P5640)) were added to start the reaction. The plates were immediately transferred to and read 4 times every 30 seconds on a ViewLux High-throughput CCD imager (Perkin-Elmer) using 340 nm excitation and 450 nm emission fluorescence protocol. The fluorescence intensity difference between the last and the first time points, normalized against controls, was used to compute reaction progress.
For the compound `Cc1cc(-c2nnc3n2CCCCC3)c(C)n1-c1ccc(Cl)cc1`, the Potency is 38.3 nM (active). For `Cc1cccc(-n2cnc3cc(C(=O)N4CCCC(C)C4)ccc32)c1` (stereo not given), the Potency is 21.5 nM (active). Consider `Cc1cc(-c2nnc3n2CCCCC3)c(C)n1-c1ccc(C(C)(C)C)cc1`, for which the Potency was 85.7 nM (active) and 136 nM (active).

With `COc1ccc(-n2c(C)cc(-c3nnc4n3CCCCC4)c2C)cc1`, the Potency is 85.7 nM (active). Next, `Cc1cc(-c2nnc3n2CCCCC3)c(C)n1-c1cccnc1`: 271 nM (active).
